# The list is not random: actives were taken first. Their share in the collection is about 1.5%.
# ANO1 activ – activators or potentiators of mouse TMEM16A chloride channel; Q8BHY3; HEK293 TMEM16A/YFP-H148Q/I152L, iodide quench fluorescence; hits give low values; B-score at 10 µM; 340,000 compounds, 0.3% hits;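 active means fluorescence-ratio B-score plate-corrected deviation score at least 3 library SD below zero, with starting fluorescence score within 5 deviations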;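 further: channel opened by trigger with iodide after compound preincubation; score built on the fluorescence ratio of max minus min over baseline; more negative score means more quench and so TMEM16A activation or potentiation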
# hiPSC survival – increases survival of single human iPS cells; hiPSC single-cell survival, ATPlite luminescence; 100% = ROCK inhibitor wells, 0% = DMSO; 360,000 compounds, 0.044% hits; survival enhancement, % at 20 µM; AID 602274; in the data active means survival enhancement above about 18%;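 further: cells exposed to compounds for 16 hours before the ATP read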
# DAGLB inh – blocks human DAGLB lipase activity | Q8NCG7 | HEK293T DAGLB membrane lysate, EnzChek fluorogenic substrate | inhibition, % at 5.17 µM | 340,000 compounds, 0.059% hits; in the data active means inhibition above about 34%;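 further: 0% = enzyme with vehicle and 100% = wells lacking enzyme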
# ABCB6 inh MLPCN – blocks the human ABCB6 transporter. K562-ABCB6 porphyrin accumulation, flow cytometry, 1 h; hits give low values. fluorescence ratio to DMSO, % at 10 µM. 360,000 compounds, 0.19% hits. AID 602162;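 active means fluorescence ratio to DMSO below 75%, the collection mean minus 3 SD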;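 further: signal is porphyrin accumulated inside mitochondria; 100% equals median channel fluorescence of DMSO control wells; lower ratio means ABCB6 inhibition with less porphyrin fluorescence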
# Target sequence (Q9NP58 whole entry, looked up): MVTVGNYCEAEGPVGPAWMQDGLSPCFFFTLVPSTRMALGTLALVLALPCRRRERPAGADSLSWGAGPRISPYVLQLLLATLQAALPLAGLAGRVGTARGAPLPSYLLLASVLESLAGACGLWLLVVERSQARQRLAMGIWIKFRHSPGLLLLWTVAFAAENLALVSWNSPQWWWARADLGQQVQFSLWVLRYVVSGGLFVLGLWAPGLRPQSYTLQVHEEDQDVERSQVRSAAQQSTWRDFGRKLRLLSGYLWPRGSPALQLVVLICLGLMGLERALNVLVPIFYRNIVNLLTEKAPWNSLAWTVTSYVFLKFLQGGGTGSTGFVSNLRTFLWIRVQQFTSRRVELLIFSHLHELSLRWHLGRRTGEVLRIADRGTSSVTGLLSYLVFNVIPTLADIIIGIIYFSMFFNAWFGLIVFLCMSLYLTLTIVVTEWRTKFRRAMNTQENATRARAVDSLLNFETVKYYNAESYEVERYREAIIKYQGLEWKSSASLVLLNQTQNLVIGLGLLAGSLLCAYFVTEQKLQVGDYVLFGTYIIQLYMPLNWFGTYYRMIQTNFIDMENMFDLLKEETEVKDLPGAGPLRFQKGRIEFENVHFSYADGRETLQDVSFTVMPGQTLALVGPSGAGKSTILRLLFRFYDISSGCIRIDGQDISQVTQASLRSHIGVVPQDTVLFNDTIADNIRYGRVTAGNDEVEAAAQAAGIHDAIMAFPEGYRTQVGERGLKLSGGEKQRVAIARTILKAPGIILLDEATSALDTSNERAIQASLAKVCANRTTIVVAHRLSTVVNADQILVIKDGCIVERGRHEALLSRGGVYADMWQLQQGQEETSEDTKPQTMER
# TMEM16A inh – inhibitors of mouse TMEM16A calcium-activated chloride channel; HEK293 TMEM16A/YFP iodide influx fluorescence, ionomycin; normalized B-score (activity score, 25-100; higher = stronger inhibition) at 10 µM; 310,000 compounds, 1.2% hits;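 active means ratio plate-corrected score three or more library SD toward inhibition, starting fluorescence score within five deviations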;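 further: score derived from kinetic fluorescence span divided by baseline fluorescence per well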
# ABCB6 blocker 1 – human ABCB6 transporter inhibition | shares compounds with ABCB6 inh MLPCN | K562-ABCB6 porphyrin accumulation, flow cytometry, 1 h; hits give low values | ratio response (% of DMSO), % at 10 µM | 700 tested, under 10 active | AID 602430;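 active means repeat-averaged ratio response below 75% of DMSO, the collection mean minus 3 SD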;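 further: median porphyrin fluorescence at 575 nm with 488 nm excitation from mitochondria; lower ratio means less porphyrin signal so ABCB6 inhibition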
# Starred values were filed as active, the others as inactive; i = inactive; x = not tested or not shown.
SMILES,ANO1 activ,hiPSC survival,DAGLB inh,ABCB6 inh MLPCN,TMEM16A inh,ABCB6 blocker 1
CC1(C)Cn2c(nnc2-c2ccccc2)S1,i,4,-1,74*,i,102
CCCCOC(=O)c1[nH]c2c(c1C)C(=O)CC(c1cc(OC)c(OC)c(OC)c1)C2 (stereo unspecified),i,-3,0,98,i,x
Cc1ccc2nc(CSc3nnc(Cc4cccs4)n3C3CCCCC3)cc(=O)n2c1,i,2,-3,66*,i,102
CN(CC(=O)Nc1ccc(F)cc1)C(=O)COC(=O)COc1ccc(C#N)cc1,i,0,2,68*,i,102
CCOC(=O)c1cc2c(N)c(C(=O)c3cc(C#N)c(SC)nc3C)sc2nc1C,i,1,0,72*,i,104
COC(=O)C1C(=O)C2=C(CC1C)NC(C)=C(C(=O)OC(C)C)C2c1ccc(OC)c(O)c1 (stereo unspecified),i,2,0,73*,i,101
CCOc1ccc(C(=O)N[C@H](C(=O)Nc2ccc(OC)c(S(=O)(=O)N3CCOCC3)c2)C(C)C)cc1,i,-1,0,73*,i,99
C=CCC[C@@H](Cc1ccc(F)cc1)C(=O)O[C@H](CNC(=O)[C@@H](CC=C)CC(=O)N[C@H](CO)Cc1ccccc1)c1ccccc1,i,6,-1,97,x,x
CN1CCN(C(=O)CCc2nnc3ccc(N4CCC5(CC4)OCCO5)nn23)CC1,i,0,-5,97,i,100
O=C(O)c1cc(S(=O)(=O)Nc2ccc3oc(=O)sc3c2)ccc1O,x,x,x,x,i,x
Cc1cccc(N2CCN(C(=O)CCN3C(=O)C4C5C=CC(C5)C4C3=O)CC2C)c1 (stereo unspecified),i,0,0,67*,i,96
CC(Sc1nccn1C)C(=O)c1ccc(Br)cc1 (stereo unspecified),i,0,2,93,i,x
O=C(NCC(c1ccco1)N1CCCC1)c1cc2ccccc2s1 (stereo unspecified),i,0,-1,100,x,x
Cc1occc1-c1nnc(SCC(=O)c2ccccc2)n1CC1CCCO1 (stereo unspecified),i,5,2,85,i,x
CN(C)c1ccc(-c2ccnc3c2CC(C)(C(=O)Nc2ccc(Cl)cc2)O3)cc1 (stereo unspecified),x,-2,x,94,x,x
Cc1ccc(C)c(S(=O)(=O)/N=C(/Nc2ccccc2)c2ccccc2)c1,i,-2,-1,96,x,x
COc1cc(/C=C(\C#N)C(=O)Nc2cccc(C(=O)O)c2)ccc1OCc1ccc(F)cc1,i,0,2,104,i,x
Cc1ccc(C(=O)OCC(=O)c2c[nH]c3ccccc23)cc1S(=O)(=O)N1CCCCC1,i,2,-2,70*,i,99
COC(=O)C(NC(=O)CCc1nnc2ccc(N3CCCCC3)nn12)C(C)C (stereo unspecified),i,1,1,100,i,100
O=C1CC(c2ccccc2)CC(O)=C1C=NCc1ccccc1Cl (stereo unspecified),i,0,-1,15*,i,97
COc1cccc(CNCCO)c1OCc1ccc(Cl)cc1,i,0,-2,74*,i,97
COc1ccc(CN(CC(=O)NCC2CCCO2)C(=O)CCC(=O)Nc2cc(C)on2)cc1 (stereo unspecified),i,0,4,95,i,x
NS(=O)(=O)c1ccc(CCNC(=O)CCCn2ncn3c(cc4occc43)c2=O)cc1,i,1,-4,105,i,x
CC1CCN(CCNC(=O)CCS(=O)(=O)c2ccc(Br)cc2)CC1,i,-2,3,7.0*,i,95
CCOC(=O)Cc1nnc(NC(=O)C(CC)Sc2nnc3c4ccccc4n(C)c3n2)s1 (stereo unspecified),i,3,2,74*,i,100
SMILES,ANO1 activ,hiPSC survival,DAGLB inh,ABCB6 inh MLPCN,TMEM16A inh,ABCB6 blocker 1
Cc1ccc(C(=O)N2CCCCC2)cc1NC1=C(Cl)C(=O)N(Cc2ccccc2)C1=O,i,-2,0,92,x,x
COc1ccc2nc(SCC(=O)Nc3c(C)cccc3C)[nH]c2c1,i,0,1,74*,i,98
Cc1c(C(=O)NCc2cccnc2)sc2ncn(CC(=O)N3CCCCC3C)c(=O)c12 (stereo unspecified),i,0,2,100,x,x
Cc1nc(SCc2nc3ccc(Br)cc3[nH]2)c2oc3ccccc3c2n1,i,1,-9,96,x,x
CCOC(=O)C1CCN(S(=O)(=O)c2ccc(OCC(=O)OC)cc2)CC1,i,1,2,99,i,100
Cc1ccc(O)c(NC2=C(Cl)C(=O)N(Cc3ccccc3)C2=O)c1,i,-2,4,74*,x,107
Cc1ccc(NC(=O)NNC(=O)c2cc3ccccc3cc2O)c(C)c1,i,0,3,97,i,x
Clc1cc(Sc2ccc(Br)cc2)nnc1-c1ccccc1,i,-1,-8,74*,i,101
COc1ccc(CN(CCCN2CCOCC2)C(=O)Nc2ccccc2)cc1OC,i,-2,1,68*,i,98
O=C(Nc1ccccc1)N(CCCN1CCOCC1)Cc1ccccc1F,i,1,-5,78,i,x
CC(C)(C)c1ccc(-c2noc(CCC(=O)NCC3CCCO3)n2)cc1 (stereo unspecified),i,-2,-6,62*,i,99
COCCOC(=O)c1[nH]c2c(c1C)C(=O)CC(c1cc(OC)c(OC)c(OC)c1)C2 (stereo unspecified),i,1,0,71*,i,96
